SARS 3CLpro inh – SARS-CoV 3CLpro protease inhibitors, primary screen, biochemical, quenched FRET. Replicase polyprotein 1ab (Severe acute respiratory syndrome coronavirus), P0C6X7. recombinant SARS-CoV 3CLpro, quenched FRET peptide cleavage. inhibition, % at 6 µM. 0.14% of 290,000 active. AID 1706, 2009; in the data active = inhibition above about 12%
CCHF vOTU inh – CCHFV vOTU protease inhibitors, primary screen, biochemical, Pep-AMC substrate, fluorescence; inhibition, % at 11.5 µM; 0.55% of 370,000 active; in the data active = inhibition above about 30%; also: 0% = vehicle wells with enzyme and 100% = no enzyme wells
Anthrax LF prot – Bacillus anthracis LF protease inhibitors, primary screen, biochemical, multiplex microsphere, MLPCN library; 0.12% of 360,000 active; inhibition, % at 10 µM; multiplex microsphere protease cleavage assay; also: plate controls were buffer without enzyme for full effect and enzyme alone for no effect
BoNT F protease – BoNT/F light chain protease inhibitors, primary screen, biochemical, flow cytometry, MLPCN library. 0.22% of 360,000 active. AID 588497, 2011. Multiplex microsphere protease cleavage assay. inhibition, % at 10 µM; in the data active = inhibition above about 35%, passing the limit was not always enough; inconclusive = no clear call, values can overlap the other calls; also: plate controls were buffer without enzyme for full effect and enzyme alone for no effect
Autofluor counter – flagged as autofluorescent in microsphere protease counterscreen; compound autofluorescence counterscreen, microsphere flow cytometry; hits give high values; fluorescence intensity (concentration not given with the values); 3.1% of 360,000 active; in the data active = fluorescence intensity above about 16000; inconclusive = no clear call, values can overlap the other calls
BoNT-A LC inh2 – BoNT/A light chain protease inhibitors, primary screen, biochemical, flow cytometry, MLPCN library | inhibition, % at 10 µM | multiplex microsphere protease substrate cleavage | AID 588499, 2011 | Botulinum neurotoxin type A light chain protease (Clostridium botulinum A str. ATCC 3502) | 0.17% of 360,000 active; also: plate controls were buffer without enzyme for full effect and enzyme alone for no effect
* = called active by the depositor; ? = inconclusive; nt = not tested or not shown. The list is not random: actives were taken first. Their share in the collection is about 3.9%. Rule as the data show it, unless noted: active = inhibition above about 30%; inconclusive = no clear call, values can overlap the other calls; inactive = below that.

SMILES	SARS 3CLpro inh	CCHF vOTU inh	Anthrax LF prot	BoNT F protease	Autofluor counter	BoNT-A LC inh2
Cc1cc(C)n(C(=O)c2ccc(Cn3nc(C)c(Br)c3C)o2)n1	5.5	3.6	-1.5	-3.6	23364*	-0.1
CC(C)C(C#CC1CC1)N(Cc1ccc2c(c1)OCO2)C(N)=NC(=O)/C=C/c1ccccc1 (centres undefined)	nt	10.7	nt	nt	nt	nt
CN1CCN(C2=C(Cl)C(=O)C(c3cnc(N4CCCCC4)s3)=C(Cl)C2=O)CC1	-6.7	nt	-8.0	-22.9	19751*	4.4
O=S1(=O)C=CCN1Cc1cn(Cc2cccc(Cl)c2)nn1	nt	-8.5	nt	nt	nt	nt
Cc1nc(NC(C)c2ccccc2)c2c3c(sc2n1)CCC3 (centres undefined)	-0.6	nt	3.5	-2.3	16604*	-0.8
COC(=O)c1cc(NC(=O)CN(c2ccc3c(c2)OCO3)S(C)(=O)=O)ccc1Cl	1.0	9.3	-2.7	-0.7	3407	0.5
CCn1c(=O)n(CC(=O)N2CCN(C(C)=O)CC2)c(=O)c2ccccc21	nt	1.2	nt	nt	nt	nt
CCOc1cccc(CNn2cnnc2)c1OCc1ccccc1Cl	-1.1	-6.0	-0.4	4.9	3427	-0.2
CCOC(=O)c1cc(NC(=O)c2ccccc2)c(=O)oc1-c1ccccc1	-0.5	0.3	-3.9	-4.7	?	-0.9
CC(C)[C@H](N)c1nnc(SCc2ccc(Cl)cc2)o1	0.8	13.9	-4.7	-5.2	25032*	-2.0
CCN(CC)CCCN=C(C)c1c(O)n(-c2ccccc2)c(=O)[nH]c1=O	4.0	-4.8	-2.2	-0.1	22362*	?
CC(C)N(Cc1cn(Cc2ccccc2)nn1)S(=O)(=O)c1ccc(F)cc1Br	nt	19.4	nt	nt	nt	nt
Clc1ccc(OCc2nnc(-c3ccccc3Br)o2)cc1	-1.6	10.4	-6.2	-0.5	16365*	0.2
O=C(Cn1nc(Cl)nc1Cl)c1cc2ccccc2oc1=O	-2.0	-9.3	-2.2	2.5	16246*	1.4
CCOC(=O)Cc1nnc(Nc2ccc(C)cc2C)c2ccccc12	0.6	-11.1	0.0	-1.1	2592	0.7
Cc1ccc(-c2n[nH]c(=O)c3ccccc23)cc1S(=O)(=O)Nc1ccc(F)cc1	-2.8	-5.4	7.3	1.4	4184	-0.1
O=C(COc1ccc(S(=O)(=O)NC2CCCCC2)cc1Cl)Nc1ccc2c(c1)OCO2	2.1	4.0	-3.4	-6.9	25024*	-3.5
CCC(Sc1nc2ccccc2s1)C(=O)Nc1nnc(C)s1 (centres undefined)	0.9	1.3	-1.6	-2.4	22870*	-1.2
COc1ccc(-n2c(SCC(=O)Nc3ccc(Oc4ccccc4)cc3)nnc2-c2cccnc2)cc1	nt	8.0	nt	nt	nt	nt
CNc1c([N+](=O)[O-])cnn1-c1ccc(C)cc1	-4.1	7.7	-6.8	-1.3	23938*	-0.8
Clc1nc(-c2ccccc2)cc(-c2ccc(Br)cc2)n1	0.6	nt	-2.1	-2.6	23930*	-1.1
C=CCNC(=S)N/N=C1\CCS(=O)(=O)c2ccccc21	1.2	-5.2	-11.6	10.4	3592	1.2
C=CCN1C(=O)[C@@H](CC(=O)NCC23CC4CC(CC(C4)C2)C3)[C@]2(C(=O)OCC)CCCCC/C=C/12	nt	10.1	nt	nt	nt	nt
CNc1c([N+](=O)[O-])cnn1-c1ccccc1F	3.1	23.3	3.3	-2.6	4313	-0.8
CC(=O)Nc1c(-c2ccc(F)cc2)nc2ncccn12	nt	-46.4	nt	nt	nt	nt
SMILES	SARS 3CLpro inh	CCHF vOTU inh	Anthrax LF prot	BoNT F protease	Autofluor counter	BoNT-A LC inh2
CCOP(=S)(OCC)N1CCOCCOCCN(P(=S)(OCC)OCC)CCOCCOCC1	-0.1	5.5	-2.8	-6.7	4136	0.0
CC(C)S(=O)(=O)N[C@@H]1c2cc3c(cc2[C@H](c2ccccc2)[C@H]1C)OCO3	nt	-2.7	nt	nt	nt	nt
COc1ccc(N=C2SC(CC(=O)Nc3ccc(OC)cc3OC)C(=O)N2C)cc1 (centres undefined)	0.0	-1.2	-2.5	4.7	20859*	3.2
O=S(=O)(c1ccc(F)cc1)N1CCC(c2nc3ccccc3o2)CC1	nt	2.5	nt	nt	nt	nt
COc1cc2c3c(c1)-c1c(sn(-c4cc(OC)ccc4OC)c1=S)C(C)(C)N3C(=O)C2=O	-0.8	-1.0	-6.3	1.3	21539*	2.0
Cc1cnc(C(=O)N2CCN(S(=O)(=O)c3ccc4ccccc4c3)CC2)cn1	2.9	3.6	-0.5	0.9	20208*	0.5
O=C(N1CCOCC1)C(F)(F)C(F)(F)C(F)(F)C(F)(F)C(=O)N1CCOCC1	-1.9	-2.8	0.1	-0.2	20612*	?
COC(=O)[C@H](N[C@H](/C=C/c1ccccc1)[C@@H](O)Cc1ccccc1)c1ccccc1	nt	15.8	nt	nt	nt	nt
O=C1C(Cl)=C(N2CCOCC2)C(=O)N1c1ccc(Br)cc1	3.1	-10.4	30.4*	8.9	3779	-3.7
Cc1ccc(C(=O)Cn2c(C)cc(C)c(C#N)c2=O)cc1	0.8	1.6	-1.5	-105.0	7594	-8.6
NC(=O)c1nn(-c2ccc(Oc3ccccc3)cc2)c(=O)cc1O	-2.6	5.5	-12.0	-3.8	4640	-1.1
CCn1cc([N+](=O)[O-])c(C(=O)Nc2nc(-c3ccc(C)c(C)c3)c(C)s2)n1	9.1	nt	-0.2	-10.4	7914	0.8
c1ccc(-c2nc3nc4ccccc4nc3n2CC2CCCO2)cc1 (centres undefined)	2.5	-55.7	-4.4	4.4	4262	0.8
NC(=O)c1c(-c2ccccc2)oc2ccc(O)cc12	1.2	-5.5	-1.3	3.8	22271*	0.3
CCS(=O)(=O)Nc1cccc(C2=NN(S(C)(=O)=O)C(c3ccccc3)C2)c1 (centres undefined)	3.1	-18.8	0.2	8.2	7796	-0.8
NC(=O)c1nn(-c2cccc(Cl)c2)c(=O)cc1O	-0.8	7.0	-7.1	-0.4	16281*	0.2
COC(=O)[C@H](Cc1ccccc1)NC(=O)[C@H]1C[C@@]2(N3CCCC3)c3ccccc3N(C(=O)OC(C)(C)C)[C@H]2N1C(=O)OC(C)(C)C	nt	19.9	nt	nt	nt	nt
CCOC(=O)C1=C(O)CCn2c1nc1ccccc12	-3.2	nt	-7.2	10.6	19422*	9.1
O=C(CCc1ccccc1)N[C@H]1[C@H](O)CCC[C@@]12C(=O)N(Cc1ccccc1)c1ccc(-c3ccccc3)cc12	nt	10.4	nt	nt	nt	nt
Nc1c(S(=O)(=O)c2cccc(Cl)c2)c2nc3ccccc3nc2n1CCN1CCOCC1	1.2	-1.5	-4.6	-4.7	16491*	0.0
COCc1cc(=O)[nH]c(/N=C(\N)Nc2ccc(C)cc2)n1	1.8	14.9	0.5	-5.3	21003*	?
Cc1cccc(Oc2coc3cc(OC(=O)c4cc5ccccc5oc4=O)ccc3c2=O)c1	-6.6	-5.9	-0.9	-1.2	20697*	?
CCCCNS(=O)(=O)CC1NCc2cc(OC)ccc21 (centres undefined)	nt	2.1	nt	nt	nt	nt

High-throughput results as filed in PubChem BioAssay.
